Source: PubChem BioAssay (NCI)
The panel holds about 83,000 compounds, 20% with a hit somewhere; the sample as a whole holds those more often.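 Growth was measured after 48 h exposure to one concentration of compound in 96-well plates. Values under 10 count as active.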 Values without a mark were called inactive. Activity calls are given as the source filed them.

tested on: HL-60(TB) leukemia; assay: NCI-60 one-dose screen, 48 h (100 = growth as untreated, 0 = no growth, -100 = all killed); settings: 10 µM unless noted

Structure (SMILES) | growth
CC(=O)Nc1ccc(NC(=O)Nc2cccc(-c3nc(-c4ccc(NC(=O)c5cccnc5)cc4Cl)no3)c2)cc1C(F)(F)F | -39.1% (active)
CN1CCN(Cc2ccc(NC(=O)c3cncc(C#Cc4cnc5ccc(N6CCSCC6)nn45)c3)cc2C(F)(F)F)CC1 | -41.6% (active)
C#C[C@]1(O)CC[C@H]2[C@@H]3CC=C4c5sc(Nc6cc(OC)ccc6OC)nc5CC[C@]4(C)[C@H]3CC[C@@]21C | -5.2% (active)
Cc1cc(C)cc(NC2=C(Cl)C(=O)c3nc(C)ccc3C2=O)c1 | 34.5%
O=C(Cn1cc(CN2C(=O)c3ccc([N+](=O)[O-])cc3C2=O)nn1)Nc1ccc(F)cc1Cl | 99.2%
CCN(CC)S(=O)(=O)c1ccc(-c2nc(C(Cl)Cl)nc3cc(-c4ccc(F)cc4)nn23)cc1 | 4.64% (active)
CN1CCN(CCNc2nc(-c3cccc(NS(=O)(=O)c4cccc5c(N(C)C)cccc45)c3)cs2)CC1 | 45%
C#CCOc1cccc(/C(N)=N/C(N)=N/c2nc3ccccc3s2)c1 | 88.8%
CCCCCc1ccc(S(=O)(=O)Nc2cc(-c3csc(NC(=O)CN4CCN(CCO)CC4)n3)ccc2OC)cc1 | -40.5% (active)
Cc1ccc([C@H]2c3[nH]c4ccccc4c3C[C@H]3C(=O)N(CCCCCCC(=O)NO)CC(=O)N23)s1 | 50.1%
Nc1nc(Nc2ccccc2SSc2ccccc2Nc2nc(N)nc(-c3ccc4ccccc4c3)n2)nc(-c2ccc3ccccc3c2)n1 | 112%
COc1ccc2[nH]cc(-c3nn4cc(-c5ccncc5)nc4s3)c2c1 | 54.9%
